Results on 1 molecule are retold here after the supplement of paper PMC11732987, “Enantioselective OTUD7B fragment discovery through chemoproteomics screening and high-throughput optimisation” (Communications Chemistry, 2025).

Test in all cases: log2 ratio of Biotin-Ahx-Ub-VS probe labelling (fragment/DMSO); higher = less target engagement (more negative = stronger competition), active = hit call of the paper (q ≤ 0.05, log2 ratio ≤ -1)
Holding throughout (details): compound concentration: 200 uM; treatment time: 3 h

The target of assay [1] is T1, USP42 (UniProt Q9H9J4).
T1 sequence (whole entry): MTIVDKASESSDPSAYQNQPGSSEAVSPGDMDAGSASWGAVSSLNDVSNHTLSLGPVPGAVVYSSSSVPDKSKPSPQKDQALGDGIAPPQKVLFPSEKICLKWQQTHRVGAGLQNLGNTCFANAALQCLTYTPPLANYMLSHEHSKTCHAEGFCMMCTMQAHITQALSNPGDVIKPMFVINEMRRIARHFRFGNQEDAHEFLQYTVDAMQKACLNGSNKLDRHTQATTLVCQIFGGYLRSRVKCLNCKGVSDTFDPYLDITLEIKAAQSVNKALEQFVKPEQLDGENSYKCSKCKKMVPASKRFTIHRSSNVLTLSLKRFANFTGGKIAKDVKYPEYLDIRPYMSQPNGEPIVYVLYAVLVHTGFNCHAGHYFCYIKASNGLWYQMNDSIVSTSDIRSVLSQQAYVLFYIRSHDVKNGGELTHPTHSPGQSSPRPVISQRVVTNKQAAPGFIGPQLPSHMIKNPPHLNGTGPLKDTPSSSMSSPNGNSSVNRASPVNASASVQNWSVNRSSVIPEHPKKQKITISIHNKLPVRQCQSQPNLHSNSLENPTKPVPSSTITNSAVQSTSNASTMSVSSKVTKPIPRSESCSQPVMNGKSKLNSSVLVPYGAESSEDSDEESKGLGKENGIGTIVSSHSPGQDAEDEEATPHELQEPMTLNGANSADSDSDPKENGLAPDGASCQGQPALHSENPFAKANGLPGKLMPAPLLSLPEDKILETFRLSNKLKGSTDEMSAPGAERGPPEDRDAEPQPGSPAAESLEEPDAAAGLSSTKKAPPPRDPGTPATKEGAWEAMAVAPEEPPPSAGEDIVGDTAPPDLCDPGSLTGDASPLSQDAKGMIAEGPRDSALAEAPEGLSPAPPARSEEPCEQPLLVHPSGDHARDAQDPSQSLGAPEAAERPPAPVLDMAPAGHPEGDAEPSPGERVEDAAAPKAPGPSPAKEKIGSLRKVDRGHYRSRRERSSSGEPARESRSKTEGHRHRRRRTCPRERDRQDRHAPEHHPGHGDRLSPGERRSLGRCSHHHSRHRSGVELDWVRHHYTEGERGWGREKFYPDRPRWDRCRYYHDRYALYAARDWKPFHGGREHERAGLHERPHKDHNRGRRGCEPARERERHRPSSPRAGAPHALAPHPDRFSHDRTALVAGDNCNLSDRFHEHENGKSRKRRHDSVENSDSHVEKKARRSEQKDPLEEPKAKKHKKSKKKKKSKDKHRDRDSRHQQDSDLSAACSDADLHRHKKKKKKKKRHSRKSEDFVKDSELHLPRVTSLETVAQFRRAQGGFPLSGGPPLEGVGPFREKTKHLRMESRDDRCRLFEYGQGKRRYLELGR
In a few lines: (§1)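 Each value is an average log2 ratio of fragment to vehicle, tested by unpaired t-test. The underlying Spectronaut label-free quantities were global-median-normalised, and only proteins with ≥2 unique peptides were included. Triplicate HEK293T lysate samples (495 µg) were exposed to fragment at 200 µM or vehicle for 3 h, then to Biotin-Ahx-Ub-VS at 0.5 µM final for 1 h, before NeutrAvidin enrichment of labelled DUBs, LysC and trypsin digestion, and diaPASEF LC-MS/MS.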

The target of assay [2] is USP46 (UniProt P62068). The gist of the method:
as §1

For assay [3], the target named is T2, USP47 (UniProt Q96K76).
T2 sequence (whole entry): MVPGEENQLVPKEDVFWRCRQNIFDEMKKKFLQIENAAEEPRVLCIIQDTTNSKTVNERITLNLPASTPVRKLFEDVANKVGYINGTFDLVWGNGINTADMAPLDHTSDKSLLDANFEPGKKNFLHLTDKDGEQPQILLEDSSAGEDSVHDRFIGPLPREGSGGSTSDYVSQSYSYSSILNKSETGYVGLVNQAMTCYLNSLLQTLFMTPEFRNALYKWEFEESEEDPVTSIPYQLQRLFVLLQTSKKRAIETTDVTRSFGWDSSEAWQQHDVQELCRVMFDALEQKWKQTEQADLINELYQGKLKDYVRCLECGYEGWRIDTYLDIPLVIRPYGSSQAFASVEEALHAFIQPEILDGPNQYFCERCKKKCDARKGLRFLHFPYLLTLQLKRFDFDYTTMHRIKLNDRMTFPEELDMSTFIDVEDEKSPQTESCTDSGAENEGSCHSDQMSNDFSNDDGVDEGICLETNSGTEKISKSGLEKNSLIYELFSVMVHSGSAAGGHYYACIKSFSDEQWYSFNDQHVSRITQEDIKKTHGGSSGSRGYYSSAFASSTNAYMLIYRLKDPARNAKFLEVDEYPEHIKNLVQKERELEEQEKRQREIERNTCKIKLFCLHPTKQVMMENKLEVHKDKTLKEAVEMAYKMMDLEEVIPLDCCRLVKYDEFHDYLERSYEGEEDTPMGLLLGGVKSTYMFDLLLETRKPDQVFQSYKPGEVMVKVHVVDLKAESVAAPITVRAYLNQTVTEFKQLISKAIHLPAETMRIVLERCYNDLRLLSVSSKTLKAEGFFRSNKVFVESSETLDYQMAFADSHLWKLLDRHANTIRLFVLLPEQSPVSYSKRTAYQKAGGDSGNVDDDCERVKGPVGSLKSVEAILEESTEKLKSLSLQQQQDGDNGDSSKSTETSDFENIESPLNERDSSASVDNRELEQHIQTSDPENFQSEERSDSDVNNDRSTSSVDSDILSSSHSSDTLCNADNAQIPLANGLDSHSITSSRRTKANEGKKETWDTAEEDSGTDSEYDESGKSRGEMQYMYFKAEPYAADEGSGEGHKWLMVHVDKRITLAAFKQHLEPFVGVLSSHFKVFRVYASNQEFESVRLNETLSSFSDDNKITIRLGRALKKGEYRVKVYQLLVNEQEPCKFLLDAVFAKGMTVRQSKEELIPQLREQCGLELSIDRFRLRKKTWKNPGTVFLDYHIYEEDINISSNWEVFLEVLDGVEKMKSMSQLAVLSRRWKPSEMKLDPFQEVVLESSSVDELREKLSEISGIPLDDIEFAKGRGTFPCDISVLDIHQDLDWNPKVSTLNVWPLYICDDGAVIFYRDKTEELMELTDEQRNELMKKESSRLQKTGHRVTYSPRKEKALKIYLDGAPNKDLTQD
In a few lines:
as §1

In assay [4] the target is T3, USP48 (UniProt Q86UV5).
T3 sequence (whole entry): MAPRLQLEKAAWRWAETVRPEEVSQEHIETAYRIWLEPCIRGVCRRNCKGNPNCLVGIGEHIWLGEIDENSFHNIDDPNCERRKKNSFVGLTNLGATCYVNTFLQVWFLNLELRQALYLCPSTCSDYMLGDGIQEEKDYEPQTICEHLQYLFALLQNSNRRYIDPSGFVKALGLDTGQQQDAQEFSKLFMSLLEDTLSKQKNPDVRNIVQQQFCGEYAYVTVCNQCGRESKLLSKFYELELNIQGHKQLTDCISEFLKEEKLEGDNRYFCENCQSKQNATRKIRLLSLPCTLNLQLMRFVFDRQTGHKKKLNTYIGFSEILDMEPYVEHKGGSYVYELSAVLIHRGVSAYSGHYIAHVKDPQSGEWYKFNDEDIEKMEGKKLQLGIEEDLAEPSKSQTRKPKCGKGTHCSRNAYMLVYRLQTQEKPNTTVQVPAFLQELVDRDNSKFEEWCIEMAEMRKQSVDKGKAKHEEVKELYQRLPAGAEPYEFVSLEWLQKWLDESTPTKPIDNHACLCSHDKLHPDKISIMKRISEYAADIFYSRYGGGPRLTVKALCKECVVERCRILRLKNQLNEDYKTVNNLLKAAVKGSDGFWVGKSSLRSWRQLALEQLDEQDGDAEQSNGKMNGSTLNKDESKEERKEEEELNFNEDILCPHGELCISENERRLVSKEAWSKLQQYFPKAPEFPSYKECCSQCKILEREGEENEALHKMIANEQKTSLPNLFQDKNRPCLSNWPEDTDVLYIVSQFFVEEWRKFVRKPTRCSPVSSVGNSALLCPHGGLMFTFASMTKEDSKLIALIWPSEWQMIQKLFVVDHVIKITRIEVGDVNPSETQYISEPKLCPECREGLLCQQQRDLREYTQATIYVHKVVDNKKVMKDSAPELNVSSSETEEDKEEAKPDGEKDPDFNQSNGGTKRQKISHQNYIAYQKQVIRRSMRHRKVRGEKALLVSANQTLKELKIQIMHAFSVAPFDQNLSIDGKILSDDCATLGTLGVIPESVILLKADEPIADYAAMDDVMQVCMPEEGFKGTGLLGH
In a few lines: as §1

Assay [5] concerns the target T4, USP5 (UniProt P45974).
T4 sequence (whole entry): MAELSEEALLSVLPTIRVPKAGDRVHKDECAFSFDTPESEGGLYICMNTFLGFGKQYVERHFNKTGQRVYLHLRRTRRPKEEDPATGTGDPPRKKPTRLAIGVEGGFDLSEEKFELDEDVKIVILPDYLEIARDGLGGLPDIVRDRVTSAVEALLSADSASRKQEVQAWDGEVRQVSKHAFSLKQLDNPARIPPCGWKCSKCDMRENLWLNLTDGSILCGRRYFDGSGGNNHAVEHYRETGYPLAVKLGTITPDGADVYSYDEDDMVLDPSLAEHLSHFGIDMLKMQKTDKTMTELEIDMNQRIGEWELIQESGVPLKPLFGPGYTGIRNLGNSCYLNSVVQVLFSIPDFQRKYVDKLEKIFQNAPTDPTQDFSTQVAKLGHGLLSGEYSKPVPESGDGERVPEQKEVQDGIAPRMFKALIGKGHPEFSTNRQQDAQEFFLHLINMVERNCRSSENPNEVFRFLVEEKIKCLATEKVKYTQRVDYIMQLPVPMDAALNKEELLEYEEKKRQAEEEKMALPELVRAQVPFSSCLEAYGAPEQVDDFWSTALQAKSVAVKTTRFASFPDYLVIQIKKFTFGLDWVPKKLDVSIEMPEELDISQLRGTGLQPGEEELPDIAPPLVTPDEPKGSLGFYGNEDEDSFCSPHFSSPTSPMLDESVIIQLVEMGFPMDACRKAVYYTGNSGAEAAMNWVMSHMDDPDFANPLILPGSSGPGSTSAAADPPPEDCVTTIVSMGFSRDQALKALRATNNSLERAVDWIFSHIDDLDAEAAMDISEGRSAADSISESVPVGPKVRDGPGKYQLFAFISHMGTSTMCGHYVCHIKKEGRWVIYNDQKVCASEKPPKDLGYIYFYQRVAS
The gist of the method:
as §1

In assay [6] the target is USP54 (UniProt Q70EL1). The gist of the method:
as §1

The target of assay [7] is USP7 (UniProt Q93009). The gist of the method: as §1
USP7, sequence (Q93009 whole entry, looked up): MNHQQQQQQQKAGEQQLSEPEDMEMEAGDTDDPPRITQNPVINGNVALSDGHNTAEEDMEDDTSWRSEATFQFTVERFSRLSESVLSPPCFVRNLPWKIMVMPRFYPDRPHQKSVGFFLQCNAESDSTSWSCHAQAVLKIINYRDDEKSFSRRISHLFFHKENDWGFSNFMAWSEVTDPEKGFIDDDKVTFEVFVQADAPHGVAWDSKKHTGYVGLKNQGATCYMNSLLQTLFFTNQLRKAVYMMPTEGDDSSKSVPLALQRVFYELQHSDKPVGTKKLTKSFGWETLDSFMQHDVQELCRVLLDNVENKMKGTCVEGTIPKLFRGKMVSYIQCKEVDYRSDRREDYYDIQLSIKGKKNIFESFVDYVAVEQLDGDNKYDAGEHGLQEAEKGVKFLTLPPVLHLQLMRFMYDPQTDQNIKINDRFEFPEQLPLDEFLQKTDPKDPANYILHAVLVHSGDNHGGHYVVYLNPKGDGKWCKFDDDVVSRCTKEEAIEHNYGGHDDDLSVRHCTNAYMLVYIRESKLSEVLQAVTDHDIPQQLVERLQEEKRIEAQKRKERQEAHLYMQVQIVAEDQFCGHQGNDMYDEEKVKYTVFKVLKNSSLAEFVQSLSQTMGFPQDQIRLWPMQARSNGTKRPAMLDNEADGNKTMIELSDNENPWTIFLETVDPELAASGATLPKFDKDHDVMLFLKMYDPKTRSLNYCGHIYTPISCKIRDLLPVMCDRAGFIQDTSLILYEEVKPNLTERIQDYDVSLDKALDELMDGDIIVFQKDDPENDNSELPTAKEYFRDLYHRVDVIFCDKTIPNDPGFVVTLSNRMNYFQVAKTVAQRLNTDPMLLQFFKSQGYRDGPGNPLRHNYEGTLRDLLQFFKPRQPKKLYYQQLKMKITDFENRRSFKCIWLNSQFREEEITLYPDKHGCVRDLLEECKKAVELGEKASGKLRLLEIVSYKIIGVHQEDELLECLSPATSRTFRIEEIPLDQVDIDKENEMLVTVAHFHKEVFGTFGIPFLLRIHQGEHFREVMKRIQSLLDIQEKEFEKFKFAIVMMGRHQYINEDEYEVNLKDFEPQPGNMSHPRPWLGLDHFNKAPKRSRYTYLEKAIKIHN
The target of assay [8] is T5, USP8 (UniProt P40818).
T5 sequence (whole entry): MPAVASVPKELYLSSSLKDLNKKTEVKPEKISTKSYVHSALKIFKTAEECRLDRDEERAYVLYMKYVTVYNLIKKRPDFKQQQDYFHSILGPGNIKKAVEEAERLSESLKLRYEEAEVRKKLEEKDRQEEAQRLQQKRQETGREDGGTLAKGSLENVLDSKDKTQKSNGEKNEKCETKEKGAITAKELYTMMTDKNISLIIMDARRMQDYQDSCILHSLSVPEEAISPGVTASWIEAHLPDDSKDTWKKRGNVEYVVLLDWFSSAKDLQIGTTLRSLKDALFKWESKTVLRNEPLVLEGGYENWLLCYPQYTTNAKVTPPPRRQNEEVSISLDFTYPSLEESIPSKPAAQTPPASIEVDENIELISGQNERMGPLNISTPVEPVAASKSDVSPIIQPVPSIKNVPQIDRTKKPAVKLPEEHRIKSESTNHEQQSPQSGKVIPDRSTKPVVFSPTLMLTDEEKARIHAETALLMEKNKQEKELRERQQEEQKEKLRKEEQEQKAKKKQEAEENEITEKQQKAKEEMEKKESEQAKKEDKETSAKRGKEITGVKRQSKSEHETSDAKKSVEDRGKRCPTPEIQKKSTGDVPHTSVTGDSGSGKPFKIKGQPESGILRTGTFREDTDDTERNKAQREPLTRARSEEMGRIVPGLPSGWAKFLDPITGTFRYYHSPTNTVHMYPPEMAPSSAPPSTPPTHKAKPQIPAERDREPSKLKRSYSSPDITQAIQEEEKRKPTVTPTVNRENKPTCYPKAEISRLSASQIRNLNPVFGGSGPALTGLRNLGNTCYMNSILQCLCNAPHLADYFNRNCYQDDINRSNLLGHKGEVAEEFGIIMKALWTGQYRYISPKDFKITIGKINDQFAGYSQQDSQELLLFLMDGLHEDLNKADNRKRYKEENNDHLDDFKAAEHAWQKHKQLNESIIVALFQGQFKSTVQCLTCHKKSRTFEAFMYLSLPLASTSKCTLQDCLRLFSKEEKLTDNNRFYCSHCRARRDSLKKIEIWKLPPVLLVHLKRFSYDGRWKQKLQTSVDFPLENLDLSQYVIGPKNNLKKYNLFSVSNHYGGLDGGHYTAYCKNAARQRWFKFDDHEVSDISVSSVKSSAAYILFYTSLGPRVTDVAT
The gist of the method:
as §1

In assay [9] the target is USP9X (UniProt Q93008). In a few lines:
as §1

Assay [10] has as its target UniProt O00487. The gist of the method:
as §1

Values without a mark were called inactive.

USP46, sequence (P62068 whole entry): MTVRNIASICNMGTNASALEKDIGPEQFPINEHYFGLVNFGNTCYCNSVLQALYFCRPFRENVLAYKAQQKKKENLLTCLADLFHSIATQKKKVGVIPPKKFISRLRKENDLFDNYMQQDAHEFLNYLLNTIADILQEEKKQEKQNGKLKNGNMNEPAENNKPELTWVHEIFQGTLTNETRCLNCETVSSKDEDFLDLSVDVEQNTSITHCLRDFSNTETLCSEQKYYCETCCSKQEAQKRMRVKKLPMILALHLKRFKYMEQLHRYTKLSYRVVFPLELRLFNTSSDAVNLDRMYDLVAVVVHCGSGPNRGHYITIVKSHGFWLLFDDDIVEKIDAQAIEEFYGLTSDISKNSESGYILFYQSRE
UniProt O00487, sequence (O00487 whole entry): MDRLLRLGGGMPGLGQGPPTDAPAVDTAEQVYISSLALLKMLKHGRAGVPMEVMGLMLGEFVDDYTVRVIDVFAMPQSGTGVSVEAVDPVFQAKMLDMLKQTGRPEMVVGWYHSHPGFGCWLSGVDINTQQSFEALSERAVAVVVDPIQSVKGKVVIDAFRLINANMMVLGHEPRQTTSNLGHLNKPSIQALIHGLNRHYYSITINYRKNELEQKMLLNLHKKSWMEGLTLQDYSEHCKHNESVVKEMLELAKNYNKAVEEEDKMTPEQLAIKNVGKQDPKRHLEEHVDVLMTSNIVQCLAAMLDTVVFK
USP54, sequence (Q70EL1 whole entry): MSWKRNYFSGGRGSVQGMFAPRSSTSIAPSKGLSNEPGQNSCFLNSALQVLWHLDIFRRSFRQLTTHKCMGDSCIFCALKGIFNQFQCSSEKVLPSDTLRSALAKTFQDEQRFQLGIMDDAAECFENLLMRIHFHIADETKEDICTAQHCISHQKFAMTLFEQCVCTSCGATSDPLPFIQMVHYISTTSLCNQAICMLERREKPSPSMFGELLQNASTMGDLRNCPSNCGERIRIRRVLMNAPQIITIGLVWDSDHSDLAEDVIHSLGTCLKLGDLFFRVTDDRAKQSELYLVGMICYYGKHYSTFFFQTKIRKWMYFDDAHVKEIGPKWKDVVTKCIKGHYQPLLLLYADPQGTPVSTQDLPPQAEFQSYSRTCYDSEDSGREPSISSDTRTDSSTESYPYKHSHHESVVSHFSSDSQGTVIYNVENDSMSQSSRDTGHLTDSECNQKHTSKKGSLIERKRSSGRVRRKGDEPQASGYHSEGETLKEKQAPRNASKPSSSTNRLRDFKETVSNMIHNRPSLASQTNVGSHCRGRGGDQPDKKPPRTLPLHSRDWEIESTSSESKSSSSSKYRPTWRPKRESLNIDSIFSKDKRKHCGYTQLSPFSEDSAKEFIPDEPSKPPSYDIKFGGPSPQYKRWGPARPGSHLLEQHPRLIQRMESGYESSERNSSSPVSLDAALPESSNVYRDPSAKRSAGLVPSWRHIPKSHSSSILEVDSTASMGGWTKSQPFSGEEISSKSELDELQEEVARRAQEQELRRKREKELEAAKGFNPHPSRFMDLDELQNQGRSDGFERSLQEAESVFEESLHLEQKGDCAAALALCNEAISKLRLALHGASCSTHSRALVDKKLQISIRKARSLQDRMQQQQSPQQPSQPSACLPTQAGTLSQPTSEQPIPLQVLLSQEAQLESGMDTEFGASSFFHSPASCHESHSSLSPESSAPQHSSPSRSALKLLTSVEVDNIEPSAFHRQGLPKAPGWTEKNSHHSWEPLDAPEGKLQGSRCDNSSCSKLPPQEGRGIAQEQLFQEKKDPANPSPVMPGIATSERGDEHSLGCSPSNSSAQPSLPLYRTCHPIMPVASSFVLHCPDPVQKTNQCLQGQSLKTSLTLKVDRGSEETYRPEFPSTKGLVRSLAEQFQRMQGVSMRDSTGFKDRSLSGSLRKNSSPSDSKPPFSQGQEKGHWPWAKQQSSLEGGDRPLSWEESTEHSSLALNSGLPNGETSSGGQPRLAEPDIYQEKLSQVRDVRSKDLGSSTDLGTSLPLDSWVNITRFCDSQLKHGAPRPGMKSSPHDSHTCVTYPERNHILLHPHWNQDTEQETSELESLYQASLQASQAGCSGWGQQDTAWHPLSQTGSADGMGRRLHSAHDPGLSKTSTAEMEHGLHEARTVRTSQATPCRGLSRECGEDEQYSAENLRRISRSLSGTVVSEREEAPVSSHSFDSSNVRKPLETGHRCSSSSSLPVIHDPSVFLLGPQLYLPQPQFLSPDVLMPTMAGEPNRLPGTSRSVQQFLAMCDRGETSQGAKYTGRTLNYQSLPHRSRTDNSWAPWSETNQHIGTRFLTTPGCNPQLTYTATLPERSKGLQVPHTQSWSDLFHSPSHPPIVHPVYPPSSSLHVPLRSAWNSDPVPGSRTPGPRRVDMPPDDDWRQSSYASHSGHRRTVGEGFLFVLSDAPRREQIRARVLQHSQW

Regarding `O=C(CCl)Nc1cc2c(cc1Cl)OCCO2`, the “log2 ratio of Biotin-Ahx-Ub-VS probe labelling” value is 0.233 in [1]; 0.0711 in assay [2]; -0.426 in [3]; -1.05 (active) in assay [4]; 0.0658 in assay [5]; 0.291 in assay [6]. Besides, the “log2 ratio of Biotin-Ahx-Ub-VS probe labelling” value is -0.216 in assay [7], -0.226 in assay [8], -0.246 in [9] and -0.0671 in assay [10].
